Drawing on PubChem BioAssay (NCATS), this text covers activity change, negative = cytotoxicity and Potency for nine compounds.

Records with an inconclusive call do not appear. Entries that show only a call come without a potency. Unmarked numbers belong to inactive results. Activity calls are given as the source filed them. Calls come from the whole dose curve; as a rule, active = well fitted cell-killing curve with a large enough effect; inconclusive = small, poorly fitted or top-dose-only effect, or effect the other way; inactive = flat fitted curve, though single readings scatter.

For the experiment, the system named is JEG-3. Briefly: Primary qHTS to identify gynecologic anti-cancer compounds using libraries of approved drugs and bioactive compounds (AID 1345084). Note: nearly all actives have a fitted effect of over 55% in size. Conditions: Gynecologic cancer cell panel viability, ATPlite luminescence, 48 h; series mostly up to 57.5 µM. In a few lines:
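Cytotoxicity screen measuring ATP content by luciferase luminescence. Each compound is applied at five concentrations for 48 h at 37 C with 5% CO2.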
Regarding `CC(C)CC(=O)O[C@@H]1O[C@H](CO)[C@@H](O[C@H]2O[C@H](C)[C@@H](N[C@H]3C=C(CO)[C@@H](O[C@H]4O[C@H](CO)[C@@H](O[C@H]5O[C@H](CO)[C@@H](O[C@H]6O[C@H](CO)[C@@H](O)[C@H](O)[C@H]6O)[C@H](O)[C@H]5O)[C@H](O)[C@H]4O)[C@H](O)[C@H]3O)[C@H](O)[C@H]2O)[C@H](O)[C@H]1O`, the activity change, negative = cytotoxicity is 0.194% [at 11.6 µM]. For `NC[C@H]1CCC[C@@H](CNC(=O)[C@@H](Cc2c[nH]c3ccccc23)NC(=O)N2CCC3(C=Cc4ccccc43)CC2)C1`, the Potency entry was “inactive”.

`CC1CCC2(C)CCC3(C)C(=CCC4C5(C)CCC(O)C(C)(C(=O)O)C5CCC43C)C2C1C` (centres undefined): the Potency entry was “inactive”.

`C[C@@H]1O[C@@H](O[C@H]2[C@@H]3C=CO[C@@H](O[C@@H]4O[C@H](CO)[C@@H](O)[C@H](O)[C@H]4O)[C@@H]3[C@@]3(CO)O[C@@H]23)[C@H](O)[C@H](O)[C@H]1OC(=O)/C=C/c1ccc(O)cc1`: the Potency result is “inactive”. Still for that read-out and setting: the result for `CC(CC12CCCN1C(=O)C1CCCN1C2=O)OC(N)=O` (centres undefined) reads “inactive”; that for `CC/C=C\C(O)C(O)C1=C(C)C(=O)C2(O1)C(=O)NC(OC)(C(=O)c1ccccc1)C2O` (centres undefined), “inactive”. Still for that read-out and setting: the result for `COc1c2cc(c(O)c1OC)CCCCC(O)CCc1ccc(O)c-2c1` (centres undefined) reads “inactive”; that for `CC1CC(=O)[C@]2(O)C(C(=O)OCCc3ccc(O)cc3)=CO[C@@H](O[C@@H]3O[C@H](CO)[C@@H](O)[C@H](O)[C@H]3O)[C@H]12` (some centres undefined), “inactive”; that for `COC(=O)C1=CO[C@@H](O[C@@H]2O[C@H](CO)[C@@H](O)[C@H](O)[C@H]2O)C2C1CC(O)C2C` (some centres undefined), “inactive”.
